# In PubChem BioAssay (NCATS):
# Results filed as inconclusive are left out. Where a call stands in place of a potency, no number is given. Active and inactive are the calls of the source. Calls come from the whole dose curve; as a rule, active = well fitted cell-killing curve with a large enough effect; inconclusive = small, poorly fitted or top-dose-only effect, or effect the other way; inactive = flat fitted curve, though single readings scatter.
# Columns and labels:
# Experiment in all cases: Primary qHTS to identify gynecologic anti-cancer compounds using libraries of approved drugs and bioactive compounds (AID 1345084); note: nearly all actives have a fitted effect of over 55% in size
# CAOV3 = settings: Gynecologic cancer cell panel viability, ATPlite luminescence, 48 h; series mostly up to 57.5 µM
# Procedure, shortened: (§1)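 Measured: luminescence after ATPlite addition (15 min, RT). Exposure: 48 h, 37 C, 5% CO2.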
# CASKI = settings: Gynecologic cancer cell panel viability, ATPlite luminescence, 48 h; series mostly up to 57.5 µM
# Procedure, shortened: as §1
# Es-2 = settings: Gynecologic cancer cell panel viability, ATPlite luminescence, 48 h; series mostly up to 57.5 µM
# Procedure, shortened: as §1
# Hek293T = settings: Gynecologic cancer cell panel viability, ATPlite luminescence, 48 h, control line for the selectivity index; series mostly up to 57.5 µM
# Procedure, shortened: as §1
# JEG-3 = settings: Gynecologic cancer cell panel viability, ATPlite luminescence, 48 h; series mostly up to 57.5 µM
# Procedure, shortened: as §1
# PA-1 = settings: Gynecologic cancer cell panel viability, ATPlite luminescence, 48 h; series mostly up to 57.5 µM
# Procedure, shortened: as §1
# SKOV3 = settings: Gynecologic cancer cell panel viability, ATPlite luminescence, 48 h; series mostly up to 57.5 µM
# Procedure, shortened: as §1
# Tov-21-G = settings: Gynecologic cancer cell panel viability, ATPlite luminescence, 48 h; series mostly up to 57.5 µM
# Procedure, shortened: as §1
# HeLa = settings: Gynecologic cancer cell panel viability, ATPlite luminescence, 48 h; series mostly up to 57.5 µM
# Procedure, shortened: as §1
# OV90 = settings: Gynecologic cancer cell panel viability, ATPlite luminescence, 48 h; series mostly up to 57.5 µM
# Procedure, shortened: as §1
# Potency is the fitted concentration of half-maximal effect.
Structure (SMILES),Potency (CAOV3),Potency (CASKI),Potency (Es-2),Potency (Hek293T),Potency (JEG-3),Potency (PA-1),Potency (SKOV3),Potency (Tov-21-G),Potency (HeLa),Potency (OV90)
OCCN(CCO)c1nc(N2CCCCC2)c2nc(N(CCO)CCO)nc(N3CCCCC3)c2n1,inactive,inactive,inactive,inactive,inactive,inactive,inactive,inactive,–,–
CC12CC3CC(C)(C1)CC(N)(C3)C2,–,inactive,inactive,inactive,inactive,inactive,inactive,inactive,inactive,inactive
COc1cc2c(c(OC)c1OC)-c1ccc(OC)c(=O)cc1[C@@H](NC(C)=O)CC2,inactive,–,–,–,–,–,–,–,–,282 nM (active)
CN1CCN2c3ccccc3Cc3ccccc3C2C1 (configuration not stated),–,–,inactive,–,inactive,–,–,–,inactive,–
